Reference: PubChem BioAssay (NCI)
Compounds without any hit were thinned out: in the full panel of roughly 79,000, 15% have a hit. Calls of active or inactive are those of the source. Cut-off read from the data, not from the text of the source: active = growth inhibition above about 70%; inactive = the rest.

Legend:
[1] = NCI Yeast Anticancer Drug Screen. Data for the rad50 strain (AID 155);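 note: 0% = growth of vehicle-only cultures of the same strain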; settings: S. cerevisiae rad50 strain growth inhibition, stronger effect = higher value
Procedure, shortened: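 DNA repair mutant yeast, compound exposure, growth read-out; inhibition is taken relative to vehicle.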

[2] = NCI Yeast Anticancer Drug Screen. Data for the sgs1 mgt1 strain (AID 161);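 note: 0% = growth of cultures given vehicle only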; settings: S. cerevisiae sgs1 mgt1 strain, stronger effect = higher value
Procedure, shortened: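 Inhibition of yeast growth, normalised to vehicle-treated controls, is reported for a strain bearing genetic alterations in DNA damage repair.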

[3] = NCI Yeast Anticancer Drug Screen. Data for the cln2 rad14 strain (AID 165);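 note: 0% = growth equal to vehicle treated cultures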; settings: S. cerevisiae cln2 rad14 strain, stronger effect = higher value
Procedure, shortened: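 Compounds are applied to the cln2 rad14 yeast strain, and growth is then compared with that of vehicle-treated cultures to give inhibition.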

[4] = NCI Yeast Anticancer Drug Screen. Data for the bub3 strain (AID 167); settings: S. cerevisiae bub3 mutant strain, stronger effect = higher value
Procedure, shortened: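 In this screen, a yeast mutant lacking normal mitotic checkpoint function is challenged with compound. Relative growth versus vehicle gives the inhibition value.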

[5] = NCI Yeast Anticancer Drug Screen. Data for the mlh1 rad18 strain (AID 175); settings: S. cerevisiae mlh1 rad18 strain growth inhibition, stronger effect = higher value
Procedure, shortened: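 Read-out is yeast growth inhibition, calculated against vehicle-only controls. The compound was applied to a strain engineered with DNA damage repair alterations.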

[6] = NCI Yeast Anticancer Drug Screen. Data for the mec2-1 strain (AID 157); settings: S. cerevisiae mec2-1 strain, stronger effect = higher value
Procedure, shortened: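 Strain: mec2-1 (DNA repair/cell cycle alteration). Compound exposure, then growth measured; inhibition expressed relative to vehicle.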

[7] = at 5.0 µM (retest, dose inferred, filed as 0.5)
[8] = at 50.0 µM (retest, dose inferred, filed as 5.0)

Measured: growth inhibition

COc1cc(C2C(C#N)=C(C)Nc3nc(N)nc(N)c32)cc(OC)c1OC (centres undefined)
active: [3]; at 50.0 µM 81.4%
inactive: [1]; [7] -6% | [1]; [8] 19% | [1]; at 50.0 µM 24.6% | [2]; [7] -8% | [2]; [8] 10% | [2]; at 50.0 µM 19.1% | [3]; [7] -6% | [3]; [8] 9% | [4]; [7] 0% | [4]; [8] 65% | [4]; at 50.0 µM 1.2% | [5]; [7] -1% | [5]; [8] 21% | [5]; at 50.0 µM 8.95%

OCC(O)C(O)C(O)C(O)CO (centres undefined) (tested in a mixture with another compound)
inactive: [2]; at 50.0 µM 0.35% [middle of 6 runs] | [5]; at 50.0 µM 13.2% [middle of 6 runs]

Oc1c(Cl)c(Cl)c(Cl)c2ccccc12
active: [6]; [7] 79% | [6]; [8] 98% | [6]; at 50.0 µM 96.8% | [2]; at 50.0 µM 95.9% | [4]; [7] 92% | [4]; [8] 93% | [4]; at 50.0 µM 91.2% | [5]; [7] 87% | [5]; [8] 98% | [5]; at 50.0 µM 96.7%
inactive: [2]; [7] 38% | [2]; [8] 34%
